Data as given in PubChem BioAssay (NCATS).
Values without a mark were called inactive. Results filed as inconclusive are left out. A call without a number means that no potency is given here. The source made the active and inactive calls. Calls come from the whole dose curve; as a rule, active = well fitted curve in the direction sought with a large enough effect; inconclusive = small, poorly fitted or top-dose-only effect, or another doubt; inactive = no such curve, though single readings can be large; an effect the other way counts as inactive or inconclusive. Numbered stars: 1 amine (or outer) side, 2 acyl side, 3 side chain; on linkers, the order of the positions; unused ones are H or OH. Bridge positions count the residues as written; N and C are the ends. Square brackets hold non-standard residues; d marks the D form. Peptide text beside a SMILES is read from it. ξ: configuration not given here. Phe(3R-OH) = O=C([C@@H](N[*:1])[C@H](O[*:3])c1ccccc1)[*:2]; NMeTrp(4-OMe) = CN[C@@H](Cc1c[nH]c2cccc(OC)c12)C(=O)O; ξThr(3R)(O-yl) = C[C@@H](O[*:3])C(N[*:1])C(=O)[*:2]; NMeThr(3ξ) = CN[C@H](C(=O)O)C(C)O; NMeL = CN[C@@H](CC(C)C)C(=O)O; NMeV = CN[C@H](C(=O)O)C(C)C; ξIle = CC[C@H](C)C(N)C(=O)O; ξV = CC(C)C(N)C(=O)O

What was measured:
[1] = system: Zika virus NS2B-NS3 protease (linked construct); assay: Primary screen NINDS Rhodamine qHTS for Zika virus inhibitors (AID 1347160); note: nearly all actives have a fitted effect of over 55% in size; note: potency is the fitted concentration of half-maximal effect
In short: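 Percent inhibition, normalized to uninhibited and enzyme-free controls, is fitted to a 4-parameter Hill equation. Fluorescence change comes from a 15-min cleavage of 1.5 microM bis-peptide Rhodamine110 substrate by 25 nM linked NS2B-NS3 at room temperature.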

[2] = OV-KATE Cancer Cell Toxicity qHTS against the NCATS CANVASS Library (AID 1347345)
In short: (§1)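 Viability was assessed by adding CellTiter-Glo reagent to treated cultures and reading luminescence after 15min at room temperature. Treatment lasted 72 h at 37 degrees C/5% CO2, using an 11-point series on 1000 cells/well.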

[3] = HPAF-II Cancer Cell Toxicity qHTS against the NCATS CANVASS Library (AID 1347346); note: nearly all actives have a fitted effect of over 55% in size; note: potency is the fitted concentration of half-maximal effect
In short: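 HPAF-II cells at 1000 cells/well were treated with an 11-point concentration series for 72 hours at 37 degrees C. Viability read by CellTiter-Glo luminescence.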

[4] = UWB1.289 Cancer Cell Toxicity qHTS against the NCATS CANVASS Library (AID 1347347); note: series mostly up to about 38 µM; nearly all actives have a fitted effect of over 60% in size
In short: as §1

[5] = OV-SAHO Cancer Cell Toxicity qHTS against the NCATS CANVASS Library (AID 1347348); note: series mostly up to about 38 µM; nearly all actives have a fitted effect of over 55% in size
In short: as §1

[6] = Panc-1005 Cancer Cell Toxicity qHTS against the NCATS CANVASS Library (AID 1347349); note: series mostly up to about 38 µM; nearly all actives have a fitted effect of over 60% in size
In short: as §1

[7] = SW1088 Cancer Cell Toxicity qHTS against the NCATS CANVASS Library (AID 1347350); note: series mostly up to about 38 µM; nearly all actives have a fitted effect of over 75% in size
In short: as §1

[8] = COV-362 Cancer Cell Toxicity qHTS against the NCATS CANVASS Library (AID 1347352); note: series mostly up to about 38 µM
In short: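 Cells at 1000/well were given compound 4 h after plating in an 11-point series. Viability was read by CellTiter-Glo luminescence after 72 h at 37 degrees C.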

[9] = HEK293 18hr Apoptosis Induction qHTS against the NCATS CANVASS Library (AID 1347357)
In short: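 Luminescent caspase-3/7 signal is measured in HEK293 cells exposed for 18 hours to an 11-point concentration series; doxorubicin serves as the plate control.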

[10] = HEK293 24hr Apoptosis Induction qHTS against the NCATS CANVASS Library (AID 1347359)
In short: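 Caspase-3/7 activation measured as luminescence from the DEVD-based Caspase-Glo reagent, 15 min at room temperature, following 24-hour compound treatment of HEK293 cells.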

[11] = KB-3-1 Cancer Cell Toxicity qHTS against the NCATS CANVASS Library (AID 1347366); note: nearly all actives have a fitted effect of over 75% in size
In short: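 Seed KB-3-1 cells at 500/well in DMEM with 10% FBS, add compounds, incubate 72 hr at 37C and 5% CO2, then add CellTiter-Glo and read luminescence after 10 minutes.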

[12] = qHTS for ATAD5 Agonist screened against the NCATS CANVASS Library (AID 1347367);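 note: luciferase reporter driven by ATAD5 which rises upon DNA damage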
In short: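 Step one plated reporter cells and let them acclimate 5hr. Step two pinned compounds with MMS as positive and 0.46% DMSO as negative control. After 16hr incubation, fluorescence viability then luminescence were read.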

[13] = MCF7 Cancer Cell Toxicity qHTS against the NCATS CANVASS Library (AID 1347369)
In short: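 Cytotoxicity is measured by ATP content: MCF7 cells at 500 per well receive an 11-point compound series and, after 72 hr at 37C, are lysed with CellTiterGlo for luminescence.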

[14] = J3T Cancer Cell Toxicity qHTS against the NCATS CANVASS Library (AID 1347371)
In short: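 J3T dog glioma cells, 500 per well, treated 72 h at 37C with compounds (11-point qHTS); viability from ATP content by CellTiterGlo luminescence; bortezomib titration as control.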

[15] = target: Nuclear receptor subfamily 1 group I member 3 (Homo sapiens) (UniProt Q14994); assay: qHTS for Constitutive Androstane Receptor (CAR) Agonist screened against the NCATS CANVASS Library (AID 1347373);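 note: every well also contained 1.5 µM PK11195 alongside the test compound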
Chain of Nuclear receptor subfamily 1 group I member 3 (Homo sapiens) (Q14994 whole entry, looked up): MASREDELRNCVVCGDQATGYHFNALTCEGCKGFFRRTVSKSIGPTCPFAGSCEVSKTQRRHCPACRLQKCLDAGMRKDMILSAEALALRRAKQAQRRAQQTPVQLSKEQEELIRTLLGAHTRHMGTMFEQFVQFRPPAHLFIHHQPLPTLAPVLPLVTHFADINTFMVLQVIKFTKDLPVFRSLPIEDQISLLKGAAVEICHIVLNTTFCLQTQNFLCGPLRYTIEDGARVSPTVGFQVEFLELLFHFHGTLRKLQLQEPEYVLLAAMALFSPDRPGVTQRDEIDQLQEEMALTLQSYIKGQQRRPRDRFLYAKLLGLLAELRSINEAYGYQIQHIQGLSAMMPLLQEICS
In short: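 HepG2 cells stably carrying hCAR and a CYP2B6-2.2kb luciferase reporter, treated 24hr at 37C with compounds plus 1.5uM PK11195; activation by ONE-Glo luminescence, viability by CellTiter-Fluor.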

[16] = 10-beta competent E. coli microbial cell viability qHTS against the NCATS CANVASS Library (AID 1347376); note: series mostly up to about 46 µM
In short: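 10-beta competent E. coli (0.2 OD) were exposed overnight at 37C to compounds in an 11-point series. Viability was read as ATP-dependent BacTiter-Glo luminescence after 20 min at room temperature.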

[17] = qHTS for Inflammasome Signaling Inhibitors: IL-1-beta AlphaLISA screen against the NCATS CANVASS Library (AID 1347379);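 note: human THP-1 cells primed with LPS then triggered with ATP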
In short: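 THP-1 cells pretreated 1 hr with compound (up to 57.5 uM final), then stimulated with LPS (250 ng/mL final) and ATP (1.25 mM final). Secreted IL-1B measured by AlphaLISA after 16 hr; glyburide as positive control.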

[18] = Inflammasome Signaling qHTS Counterscreen: IL-1-beta AlphaLISA counterscreen against the NCATS CANVASS Library (AID 1347381);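 note: cell-free check with purified IL-1β in medium and no THP-1 cells; series mostly up to about 57 µM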
In short: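 Cell-free interference check: compounds added to medium spiked with 4 pg purified IL-1β. Anti-IL-1β acceptor beads (6 ug/mL) with 0.6 nM biotinylated antibody added for 1 h at RT, then streptavidin donor beads (24 ug/mL) for 30 min in the dark. AlphaLISA read at 680/615 nm.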

[19] = Vero-766 cells viability qHTS against the NCATS CANVASS Library: Counterscreen for Zika virus inhibition assay (AID 1347394); note: series mostly up to about 46 µM; nearly all actives have a fitted effect of over 60% in size
In short: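 This cytotoxicity counterscreen uses African green monkey Vero 766 cells in the absence of Zika virus. Compounds are incubated with cells for 72 h, and ATP-based luminescence reports viability.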

[20] = Viability qHTS for inhibitors of the SERCaMP assay screened against the NCATS CANVASS Library (AID 1347400); note: series mostly up to about 92 µM; nearly all actives have a fitted effect of over 70% in size
In short: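 SH-SY5Y-GLuc SERCaMP MJH297-derived cells, 1000/well, plated 4 h, then exposed to compounds in an 11-point qHTS series for 48 h at 37C. Viability read as CellTiter-Glo luminescence.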

Compound | Potency [1] | Potency [2] | Potency [3] | Potency [4] | Potency [5] | Potency [6] | Potency [7] | Potency [8] | Potency [9] | Potency [10] | Potency [11] | Potency [12] | Potency [13] | Potency [14] | outcome [15] | outcome [16] | Potency [17] | outcome [18] | Potency [19] | Potency [20]
O=Cc1ccc2n1C[C@@]1(OC2)O[C@H](CO)[C@@H](O)[C@@H]1O | inactive | inactive | inactive | inactive | inactive | inactive | inactive | inactive | inactive | inactive | inactive | inactive | inactive | inactive | inactive | inactive | inactive | inactive | inactive | inactive
CC1C(=O)C23CCC1C[C@@]21O[C@H]2C(C)(C)C=CC(=O)[C@@]23COC1=O (stereo partly drawn) | inactive | inactive | inactive | inactive | inactive | inactive | inactive | inactive | inactive | inactive | inactive | inactive | inactive | inactive | inactive | inactive | inactive | inactive | inactive | inactive
C[C@]12CC[C@]3(C1)[C@H](CC2=O)CC(OC(=O)c1ccccc1)[C@H]1[C@@](CO)(C(=O)O)CCC[C@@]13C (stereo partly drawn) | 49.3 µM (active) | inactive | inactive | inactive | inactive | inactive | inactive | inactive | inactive | inactive | inactive | inactive | inactive | inactive | inactive | inactive | inactive | inactive | inactive | inactive
C=C[C@]1(C)CC[C@@H]([C@H](C)C(=O)/C=C/C(C)C)O1 | inactive | inactive | inactive | inactive | inactive | inactive | inactive | inactive | inactive | inactive | inactive | inactive | inactive | inactive | inactive | inactive | inactive | inactive | inactive | inactive
COC1C(O)C(OC(N)=O)C(Oc2ccc3c(O)c(NC(=O)c4ccc(O)c(CC=C(C)C)c4)c(=O)oc3c2C)OC1(C)C (stereo not drawn) | 44 µM (active) | inactive | inactive | inactive | inactive | inactive | inactive | inactive | inactive | inactive | inactive | inactive | inactive | inactive | inactive | – | inactive | inactive | inactive | inactive
CC[C@H](C)C(NC(=O)[C@@H](NC)C(C)C)C(=O)NC1C(=O)N(C)[C@@H](C(C)O)C(=O)N[C@@H](C(C)C)C(=O)N(C)[C@@H](CC(C)C)C(=O)NC(C(C)C)C(=O)N(C)[C@@H](C(C)C)C(=O)N(C)[C@@H](Cc2c[nH]c3cccc(OC)c23)C(=O)N[C@@H](C(C)C)C(=O)N[C@@H]([C@H](O)c2ccccc2)C(=O)N[C@@H](C(C)C)C(=O)O[C@@H]1C (stereo partly drawn) (H-[NMeV][ξIle][ξThr(3R)(O-yl)][NMeThr(3ξ)]V[NMeL][ξV][NMeV][NMeTrp(4-OMe)]V[Phe(3R-OH)]V; ester 3-C) | inactive | inactive | 11.9 µM (active) | inactive | inactive | inactive | inactive | inactive | inactive | inactive | inactive | inactive | inactive | inactive | inactive | – | inactive | inactive | inactive | inactive
